Reference: PubChem BioAssay (EPA / NIEHS)
Calls of active or inactive are those of the source. How the source made its calls: active means hit-call score of the fitted dose curve at least 0.9, where 1 is the maximum; inactive means score below 0.9.

Columns and labels:
[1] = ATG_CRE_CIS: Attagene CIS-FACTORIAL HepG2 Assay for human cAMP Responsive Element (CRE) binding protein 3 (AID 2282926); settings: HepG2 CRE cis-reporter, Attagene multiplexed mRNA; actives raise or lower the signal
In short: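 Cells carrying cis-regulated reporter constructs respond through their own endogenous factors. After 24 h treatment, RNA is reverse-transcribed, amplified, labelled and sized by capillary electrophoresis; up- and down-regulation are both scored against vehicle.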

[2] = target: CCAAT/enhancer-binding protein beta (Homo sapiens) (UniProt P17676); assay: ATG_C_EBP_CIS: Attagene CIS-FACTORIAL HepG2 Assay for human CCAAT/Enhancer Binding Protein (C/EBP) beta (AID 2282927); settings: HepG2 Attagene cis-factorial transcription factor reporter; actives raise or lower the signal
Sequence of CCAAT/enhancer-binding protein beta (Homo sapiens) (P17676 whole entry, looked up): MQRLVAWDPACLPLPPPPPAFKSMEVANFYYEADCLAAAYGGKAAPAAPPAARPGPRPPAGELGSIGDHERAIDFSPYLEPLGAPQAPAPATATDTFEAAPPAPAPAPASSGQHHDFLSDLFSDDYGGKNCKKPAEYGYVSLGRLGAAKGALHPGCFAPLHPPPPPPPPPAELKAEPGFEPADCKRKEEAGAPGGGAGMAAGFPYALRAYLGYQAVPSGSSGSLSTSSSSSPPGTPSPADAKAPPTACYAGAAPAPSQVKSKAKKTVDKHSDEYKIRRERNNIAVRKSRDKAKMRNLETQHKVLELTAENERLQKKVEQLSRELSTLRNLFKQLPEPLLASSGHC
In short: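 HepG2 transiently transfected with multiplexed reporter units under cis-regulatory promoters reporting endogenous C/EBPb activity. After 24 h exposure, reporter mRNA assayed by RT-PCR, fluorescent labelling, HpaI digestion and capillary electrophoresis; bidirectional fitting versus DMSO.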

[3] = ATG_CMV_CIS: Attagene CIS-FACTORIAL HepG2 Assay for human CMV (Internal Marker) (AID 2282928); settings: HepG2 CMV promoter reporter, transcription factor profiling; actives raise or lower the signal;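 further: endpoint acts as a background internal control marker rather than a target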
In short: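 Fluorescence intensity of RT-PCR-derived reporter fragments, resolved by capillary electrophoresis, gives the signal. HepG2 liver cells bearing transfected cis-element reporters were treated 24 h; activity in either direction was fit relative to DMSO-treated controls.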

[4] = ATG_DR4_LXR_CIS: Attagene CIS-FACTORIAL HepG2 Assay for human Liver X Receptor (LXR), DR4 submotif (AID 2282929); settings: HepG2 Attagene DR4 cis-reporter, mRNA transcription; actives raise or lower the signal
In short: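 HepG2 cells transiently transfected with cis-promoter-driven multiplexed reporter units (DR4 element) were dosed for 24 h. Reporter mRNA was quantified by RT-PCR, fluorescent primer extension, HpaI digestion and capillary electrophoresis; bidirectional fitting versus DMSO baseline.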

[5] = target: Aryl hydrocarbon receptor (Homo sapiens) (UniProt P35869); assay: ATG_Ahr_CIS: Attagene CIS-FACTORIAL HepG2 Assay for human Aryl Hydrocarbon Receptor (Ahr) (AID 2282930); settings: HepG2 AhR cis-factorial reporter transcription; actives raise or lower the signal
Sequence of Aryl hydrocarbon receptor (Homo sapiens) (P35869 whole entry, looked up): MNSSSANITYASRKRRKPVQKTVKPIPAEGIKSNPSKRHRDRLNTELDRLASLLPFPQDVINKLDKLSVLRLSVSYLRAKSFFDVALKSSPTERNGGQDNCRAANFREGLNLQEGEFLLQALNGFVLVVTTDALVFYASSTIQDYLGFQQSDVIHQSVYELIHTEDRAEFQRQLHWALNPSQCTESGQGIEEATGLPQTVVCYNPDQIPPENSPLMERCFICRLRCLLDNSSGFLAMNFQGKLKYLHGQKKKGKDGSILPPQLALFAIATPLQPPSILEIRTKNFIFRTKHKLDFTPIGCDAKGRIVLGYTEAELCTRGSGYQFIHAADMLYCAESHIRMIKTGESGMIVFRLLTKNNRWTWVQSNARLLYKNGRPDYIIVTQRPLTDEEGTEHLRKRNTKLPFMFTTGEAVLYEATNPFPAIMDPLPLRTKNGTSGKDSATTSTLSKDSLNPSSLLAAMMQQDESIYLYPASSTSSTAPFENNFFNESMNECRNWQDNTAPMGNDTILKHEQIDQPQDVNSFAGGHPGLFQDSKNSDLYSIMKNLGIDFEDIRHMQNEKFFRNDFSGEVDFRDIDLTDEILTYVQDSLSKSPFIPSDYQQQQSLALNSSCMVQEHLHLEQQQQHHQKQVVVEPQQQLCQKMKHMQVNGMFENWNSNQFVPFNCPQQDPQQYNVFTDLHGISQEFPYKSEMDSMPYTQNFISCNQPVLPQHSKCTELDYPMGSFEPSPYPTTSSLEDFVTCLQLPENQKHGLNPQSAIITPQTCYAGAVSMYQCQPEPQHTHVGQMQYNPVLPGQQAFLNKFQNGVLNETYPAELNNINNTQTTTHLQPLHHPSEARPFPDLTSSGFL
In short: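 HepG2 cells transiently transfected with cis-element-driven multiplexed reporter units; endogenous AhR activity read as reporter mRNA 24 h after dosing, via RT-PCR, 6-FAM labelling, HpaI digestion and capillary electrophoresis. Bidirectional fit relative to DMSO.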

[6] = ATG_AP_1_CIS: Attagene CIS-FACTORIAL HepG2 Assay for human Activator Protein 1 (AP-1) (AID 2282931); settings: HepG2 Attagene cis-factorial AP-1 reporter mRNA; actives raise or lower the signal
In short: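 HepG2 cells transiently transfected with cis-element-driven multiplex reporter units; 24 h compound exposure. Reporter mRNA quantified by RT-PCR, FAM-labelled fragments resolved by capillary electrophoresis; bidirectional fit versus DMSO baseline.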

[7] = ATG_AP_2_CIS: Attagene CIS-FACTORIAL HepG2 Assay for human Activator Protein 2 (AP-2) (AID 2282932); settings: HepG2 AP-2 cis-reporter, Attagene transcription factor profiling; actives raise or lower the signal
In short: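 Liver-derived HepG2 line, cis-reporter system measuring endogenous factors; 24 h dosing; reporter mRNA detected by fluorescent RT-PCR and capillary electrophoresis.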

[8] = ATG_BRE_CIS: Attagene CIS-FACTORIAL HepG2 Assay for human Bone Morphogenetic Protein (BMP) Response Element (BRE) (AID 2282933); settings: HepG2 BMP response element reporter, Attagene transcription factor profiling; actives raise or lower the signal
In short: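 HepG2 cells transiently transfected with multiplexed cis-element reporter units were dosed with chemical for 24 h. Reporter mRNA was measured by RT-PCR with fluorescent labelling, HpaI digestion and capillary electrophoresis; bidirectional fitting relative to DMSO.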

[9] = target: Retinoic acid receptor alpha (Homo sapiens) (UniProt P10276); assay: ATG_DR5_RAR_CIS: Attagene CIS-FACTORIAL HepG2 Assay for human Retinoic Acid Receptor Alpha (RARE), DR5 submotif (AID 2282934); settings: HepG2 Attagene cis-factorial RARE DR5 reporter, mRNA; actives raise or lower the signal;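 on AC50: reporter responds to endogenous RAR alpha beta and gamma in HepG2 not RARA alone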
Sequence of Retinoic acid receptor alpha (Homo sapiens) (P10276 whole entry, looked up): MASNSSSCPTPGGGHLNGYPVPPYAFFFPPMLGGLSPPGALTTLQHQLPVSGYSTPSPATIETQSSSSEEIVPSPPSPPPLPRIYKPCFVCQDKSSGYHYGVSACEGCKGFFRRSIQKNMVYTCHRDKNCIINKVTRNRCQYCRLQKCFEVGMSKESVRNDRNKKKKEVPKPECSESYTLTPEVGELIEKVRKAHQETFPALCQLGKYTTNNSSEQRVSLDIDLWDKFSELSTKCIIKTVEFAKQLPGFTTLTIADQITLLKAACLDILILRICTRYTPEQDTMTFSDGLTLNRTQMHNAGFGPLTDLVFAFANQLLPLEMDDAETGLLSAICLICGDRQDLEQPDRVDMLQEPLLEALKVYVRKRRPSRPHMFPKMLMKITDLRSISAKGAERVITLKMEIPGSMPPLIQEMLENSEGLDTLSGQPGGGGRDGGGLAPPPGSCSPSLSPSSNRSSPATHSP
In short: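 HepG2 cells transiently transfected with multiplexed reporter units; DR5 cis-element drives reporter through endogenous transcription factors. After 24 h dosing, reporter mRNA quantified by RT-PCR, fluorescent labeling, HpaI digestion and capillary electrophoresis; bidirectional fitting versus DMSO.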

[10] = target: Transcription factor E2F1 (Homo sapiens) (UniProt Q01094); assay: ATG_E2F_CIS: Attagene CIS-FACTORIAL HepG2 Assay for human E2F Transcription Factor 1 (AID 2282935); settings: HepG2 Attagene cis-reporter, E2F reporter RNA transcripts; actives raise or lower the signal
Sequence of Transcription factor E2F1 (Homo sapiens) (Q01094 whole entry, looked up): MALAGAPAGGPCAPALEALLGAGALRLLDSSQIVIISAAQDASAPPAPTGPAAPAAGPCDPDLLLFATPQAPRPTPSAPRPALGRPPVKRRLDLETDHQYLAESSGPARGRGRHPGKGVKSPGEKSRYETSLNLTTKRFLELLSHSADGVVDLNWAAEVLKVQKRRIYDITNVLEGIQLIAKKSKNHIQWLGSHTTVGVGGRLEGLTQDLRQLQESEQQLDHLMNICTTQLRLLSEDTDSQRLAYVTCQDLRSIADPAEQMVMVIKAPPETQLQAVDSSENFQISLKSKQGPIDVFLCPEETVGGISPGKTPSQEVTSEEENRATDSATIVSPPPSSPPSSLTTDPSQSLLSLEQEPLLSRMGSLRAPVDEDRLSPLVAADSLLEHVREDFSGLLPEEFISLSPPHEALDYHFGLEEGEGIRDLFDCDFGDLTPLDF
In short: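 Liver-derived HepG2 cells expressing transfected promoter-driven reporter units received test chemical for 24 hours. Signal gains or losses were fitted bidirectionally against DMSO.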

SMILES	outcome [1]	outcome [2]	outcome [3]	outcome [4]	outcome [5]	outcome [6]	outcome [7]	outcome [8]	outcome [9]	outcome [10]	AC50 [1]	AC50 [3]	AC50 [8]	AC50 [10]	AC50 [4]	AC50 [5]	AC50 [7]	AC50 [9]	AC50 [2]	AC50 [6]
Nc1cccc(N)c1	inactive	inactive	inactive	inactive	inactive	inactive	inactive	inactive	inactive	inactive	–	–	–	–	–	–	–	–	–	–
Fc1ccccc1[C@@H](F)COC1CCC(Nc2ncnc3[nH]ncc23)CC1 (stereo not given in full)	–	inactive	–	inactive	inactive	inactive	inactive	–	inactive	–	25.5 µM (active)	24.4 µM (active)	24.6 µM (active)	25.6 µM (active)	–	–	–	–	–	–
COC(=O)CC(=O)OC	inactive	inactive	inactive	inactive	inactive	inactive	inactive	inactive	inactive	inactive	–	–	–	–	–	–	–	–	–	–
CC(=O)OCCC(C)C	inactive	inactive	inactive	inactive	inactive	inactive	inactive	inactive	inactive	inactive	–	–	–	–	–	–	–	–	–	–
CCCN(C1CCN(C(=O)C2CCNCC2)CC1)[C@@H]1CCc2ccc(OC)cc2C1	inactive	inactive	inactive	–	–	inactive	–	–	inactive	inactive	–	–	53.3 µM (active)	–	68.6 µM (active)	32.9 µM (active)	82.6 µM (active)	–	–	–
CCc1cc(SCc2sc(-c3ccc(C(F)(F)F)cc3)nc2CN2CCN(c3ccc(OC)cc3)CC2)ccc1OCC(=O)O	inactive	inactive	inactive	–	–	inactive	inactive	–	inactive	–	–	–	18.2 µM (active)	1.9 µM (active)	3.68 µM (active)	17.4 µM (active)	–	–	–	–
COCCOc1cc2cc(C(=O)NC3CCN(C(C)C)CC3)n(CC(=O)Nc3ccc(Cl)cn3)c2cn1	–	inactive	inactive	–	–	inactive	inactive	inactive	–	inactive	100 µM (active)	–	–	–	71.6 µM (active)	6.53 µM (active)	–	50.4 µM (active)	–	–
O=C(O)CC(O)C(=O)O (stereo not given)	inactive	inactive	inactive	inactive	inactive	inactive	inactive	inactive	inactive	inactive	–	–	–	–	–	–	–	–	–	–
CC[C@H]1CC[C@H](NCc2cc3c(cc2OC)[C@H]2C[C@H]2C(=O)N3C)[C@H](c2ccccc2)N1	–	–	inactive	inactive	inactive	inactive	–	inactive	inactive	inactive	58.6 µM (active)	–	–	–	–	–	55.4 µM (active)	–	15.9 µM (active)	–
O=C(CCCCCCCCc1cccnc1)N1CCC(C=C(c2ccccc2)c2ccccc2)CC1	–	–	–	–	–	–	–	–	–	inactive	14.5 µM (active)	14 µM (active)	3.07 µM (active)	–	14.4 µM (active)	0.874 µM (active)	56.3 µM (active)	1.66 µM (active)	9.03 µM (active)	9.05 µM (active)
Cc1ccc(N)cc1O	inactive	inactive	inactive	inactive	–	inactive	inactive	inactive	inactive	inactive	–	–	–	–	–	2.56 µM (active)	–	–	–	–
CC(C)CCCCCCOC(=O)c1ccc(C(=O)OCCCCCCC(C)C)c(C(=O)OCCCCCCC(C)C)c1	inactive	inactive	inactive	inactive	inactive	inactive	inactive	inactive	inactive	inactive	–	–	–	–	–	–	–	–	–	–
CC(C)CCCCCCCOC(=O)CCCCC(=O)OCCCCCCCC(C)C	inactive	inactive	inactive	inactive	–	inactive	inactive	inactive	–	inactive	–	–	–	–	–	64.9 µM (active)	–	18 µM (active)	–	–
CC(C)(O)c1coc(S(=O)(=O)NC(=O)Nc2c3c(cc4c2CCC4)CCC3)c1	inactive	inactive	inactive	inactive	inactive	inactive	inactive	inactive	inactive	inactive	–	–	–	–	–	–	–	–	–	–
Cc1ccc(S(=O)(=O)O)cc1C	inactive	inactive	inactive	inactive	inactive	inactive	inactive	inactive	inactive	inactive	–	–	–	–	–	–	–	–	–	–
CC1(C)C(=O)N(Br)C(=O)N1Br	inactive	inactive	inactive	inactive	–	inactive	inactive	inactive	inactive	inactive	–	–	–	–	–	68.5 µM (active)	–	–	–	–
CC(C)CCO	inactive	inactive	inactive	inactive	inactive	inactive	inactive	inactive	inactive	inactive	–	–	–	–	–	–	–	–	–	–
CC[C@H]1OC(=O)[C@H](C)[C@@H](O[C@H]2C[C@@](C)(OC)[C@@H](O)[C@H](C)O2)[C@H](C)[C@@H](O[C@@H]2O[C@H](C)C[C@H](N(C)C)[C@H]2O)[C@](C)(O)C[C@@H](C)C(=O)[C@H](C)[C@@H](O)[C@]1(C)O	inactive	inactive	inactive	inactive	inactive	inactive	inactive	inactive	inactive	inactive	–	–	–	–	–	–	–	–	–	–
Cc1[nH]cnc1C[C@H]1CCc2c(C)c3ccccc3n2C1=O	–	inactive	inactive	–	inactive	inactive	inactive	–	inactive	inactive	29.7 µM (active)	–	29.7 µM (active)	–	42.1 µM (active)	–	–	–	–	–
C=CC(=C)CCC=C(C)C	inactive	inactive	inactive	inactive	–	inactive	inactive	inactive	inactive	inactive	–	–	–	–	–	67.1 µM (active)	–	–	–	–
CC(=O)c1ccc2c(c1)[C@H](NC(=O)c1ccc(F)cc1)[C@@H](O)C(C)(C)O2	inactive	inactive	inactive	inactive	inactive	inactive	inactive	inactive	inactive	inactive	–	–	–	–	–	–	–	–	–	–
